Among the test systems are SK-MEL-2 melanoma; SN12C renal; UO-31 renal; TK-10 renal; ACHN renal; CAKI-1 renal; A498 renal; CCRF-CEM leukemia; MOLT-4 leukemia.
Holding throughout (assay): NCI-60 one-dose screen, 48 h (100 = growth as untreated, 0 = no growth, -100 = all killed)
Holding throughout (conditions): 10 µM unless noted

Values joined by “and” are separate entries in the source; they are usually repeats but may differ in a detail not shown here. Equal entries are not always repeated. Compounds without any hit were thinned out: in the full panel of roughly 83,000, 20% have a hit.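 The endpoint reported here, percent growth, reads 100 for growth as untreated, 0 for no net growth and -100 for all cells dead.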 Active and inactive are the calls of the source. How the source made its calls: active means growth percent below 10; inactive means the rest.

`COc1ccc(COC=O)cc1`: the growth in the test with SK-MEL-2 melanoma was 108% (inactive); with SN12C renal, 101% (inactive); in the test with UO-31 renal, 92.5% (inactive); in the test with TK-10 renal it was 103% (inactive); in the test with ACHN renal it was 110% (inactive); in the test on CAKI-1 renal it was 102% (inactive). Besides, the figures for the growth in the test with A498 renal, with CCRF-CEM leukemia and with MOLT-4 leukemia were 105% (inactive), 103% (inactive) and 102% (inactive), respectively.

With `OC(CC(c1ccccc1)c1cccc2ccccc12)(c1ccccc1)c1ccccc1` (stereo unspecified), the growth was 77.9% (inactive) and 74.5% (inactive) in the test with SK-MEL-2 melanoma; 91.3% (inactive) and 84.9% (inactive) with SN12C renal; 70.2% (inactive) and 57.4% (inactive) with UO-31 renal; 75.9% (inactive) and 82.7% (inactive) with TK-10 renal; 83.9% (inactive) and 93% (inactive) in the test with ACHN renal; 64.6% (inactive) and 57% (inactive) in the test with CAKI-1 renal. The growth was 73.4% (inactive) and 89.7% (inactive) in the test on A498 renal; 38.5% (inactive) and 83.4% (inactive) in the test on CCRF-CEM leukemia; 77.3% (inactive) and 52.7% (inactive) with MOLT-4 leukemia.

Take `CCN(CC)C(CC(=O)c1ccccc1)C(=O)c1ccccc1` (stereo unspecified): the growth in the test with SK-MEL-2 melanoma is 110% (inactive); in the test on SN12C renal it was 93.4% (inactive); in the test on UO-31 renal, 84.1% (inactive); with TK-10 renal, 70.2% (inactive); in the test on ACHN renal, 71.2% (inactive); with CAKI-1 renal, 101% (inactive). Also, the growth is 30.4% (inactive) in the test with CCRF-CEM leukemia and 27.9% (inactive) in the test on MOLT-4 leukemia.

In the case of `CC(C)(C)OC(=O)CC1(O)CCCCC1`, the growth with SK-MEL-2 melanoma was 107% (inactive); in the test with SN12C renal it was 100% (inactive); with UO-31 renal it was 101% (inactive); with TK-10 renal, 99.6% (inactive); with ACHN renal, 105% (inactive); in the test on CAKI-1 renal it was 100% (inactive). Moreover, the growth was 84.6% (inactive) with A498 renal, 106% (inactive) in the test on CCRF-CEM leukemia and 108% (inactive) with MOLT-4 leukemia.

Turning to `CCc1ccccc1-n1[nH]c(C)c(C=N)c1=O`, the growth was 106% (inactive) in the test with SK-MEL-2 melanoma; 106% (inactive) with SN12C renal; 90% (inactive) in the test on UO-31 renal; 103% (inactive) in the test on TK-10 renal; 105% (inactive) with ACHN renal; 97.3% (inactive) in the test on CAKI-1 renal. Further, the growth with CCRF-CEM leukemia is 102% (inactive); in the test on MOLT-4 leukemia, 117% (inactive).

Regarding `Cc1cc(NC(=O)NC(=O)c2ccccc2N(C)C)ccc1Oc1ncc(Br)cn1`, the growth in the test with SK-MEL-2 melanoma was 48% (inactive) and 60.5% (inactive); with SN12C renal, 51.6% (inactive) and 51.3% (inactive); in the test with UO-31 renal, 24.2% (inactive) and 56.1% (inactive); in the test on TK-10 renal it was 36.5% (inactive) and 63.1% (inactive); in the test with ACHN renal it was -17% (active) and 56.7% (inactive); in the test on CAKI-1 renal, 25.9% (inactive) and 38.2% (inactive). Moreover, the growth is 15.2% (inactive) and 10.6% (inactive) in the test with A498 renal; 4.54% (active) and 17.5% (inactive) in the test on CCRF-CEM leukemia; 19.5% (inactive) and 26.5% (inactive) in the test with MOLT-4 leukemia.

With `Oc1cccnc1CN1CCOCC1`, the growth is 97.5% (inactive) and 132% (inactive) in the test with SK-MEL-2 melanoma; 104% (inactive) and 95.6% (inactive) in the test with SN12C renal; 78.4% (inactive) and 88.4% (inactive) with UO-31 renal; 110% (inactive) and 109% (inactive) in the test with TK-10 renal; 106% (inactive) and 97.3% (inactive) with ACHN renal; 105% (inactive) and 89.2% (inactive) with CAKI-1 renal. Besides, the growth was 112% (inactive) in the test with A498 renal; 103% (inactive) and 88.7% (inactive) in the test on CCRF-CEM leukemia; 99.1% (inactive) and 107% (inactive) with MOLT-4 leukemia.

For `O=C(OCc1ccccc1)c1ccccc1`, the growth in the test on SK-MEL-2 melanoma is 126% (inactive) and 87.8% (inactive); with SN12C renal it was 93.2% (inactive) and 117% (inactive); in the test on UO-31 renal, 107% (inactive) and 64.8% (inactive); in the test on TK-10 renal, 105% (inactive) and 102% (inactive); in the test with ACHN renal, 111% (inactive) and 98.1% (inactive); in the test on CAKI-1 renal, 99.7% (inactive) and 90.2% (inactive). Further, the growth is 88.6% (inactive) and 81.3% (inactive) in the test with A498 renal; 104% (inactive) with CCRF-CEM leukemia; 102% (inactive) and 83.3% (inactive) in the test on MOLT-4 leukemia.

Consider `CC(C)(C)OC(=O)c1ccc(NCc2cc(O)ccc2O)cc1`, for which the growth is 47.7% (inactive) in the test on SK-MEL-2 melanoma; 7.05% (active) in the test with SN12C renal; -95.1% (active) with UO-31 renal; 2.52% (active) in the test with TK-10 renal; -67.3% (active) with ACHN renal; -36% (active) with CAKI-1 renal. Besides, the growth was 25.1% (inactive) in the test with A498 renal, -1.62% (active) in the test with CCRF-CEM leukemia and 5.04% (active) in the test with MOLT-4 leukemia.

For `Cc1nc2c(=O)[nH]c(=S)[nH]c2[nH]c1=O`, the growth was 102% (inactive) and 114% (inactive) with SK-MEL-2 melanoma; 102% (inactive) and 97.1% (inactive) with SN12C renal; 93.8% (inactive) and 87.3% (inactive) in the test on UO-31 renal; 106% (inactive) and 119% (inactive) in the test with TK-10 renal; 103% (inactive) and 97.6% (inactive) with ACHN renal; 94.4% (inactive) and 93.9% (inactive) in the test with CAKI-1 renal. In addition, the growth in the test with A498 renal is 97.5% (inactive) and 97.3% (inactive); with CCRF-CEM leukemia it was 101% (inactive) and 104% (inactive); in the test on MOLT-4 leukemia it was 100% (inactive) and 103% (inactive).

With `CCOC(=O)c1ccc(C(=N)N)cc1`, the growth in the test on SK-MEL-2 melanoma was 113% (inactive); with SN12C renal, 117% (inactive); with UO-31 renal, 91.8% (inactive); with TK-10 renal it was 105% (inactive); with ACHN renal, 126% (inactive); in the test with CAKI-1 renal, 97.6% (inactive). Besides, the growth with A498 renal was 98.6% (inactive); in the test with CCRF-CEM leukemia it was 103% (inactive); with MOLT-4 leukemia, 109% (inactive).

Take `O=[N+]([O-])c1ccc(NC2CCCCC2)nc1`: the growth in the test with SK-MEL-2 melanoma is 104% (inactive) and 107% (inactive); in the test with SN12C renal it was 104% (inactive) and 108% (inactive); with UO-31 renal, 90% (inactive) and 76.3% (inactive); with TK-10 renal it was 103% (inactive) and 101% (inactive); with ACHN renal it was 101% (inactive) and 97.5% (inactive); in the test with CAKI-1 renal, 96.7% (inactive) and 95.7% (inactive). For the same molecule, the growth in the test with A498 renal is 102% (inactive); in the test on CCRF-CEM leukemia, 103% (inactive) and 96.3% (inactive).

Regarding `N=C(N=C(N)N)N1CCOCC1`, the growth in the test on SK-MEL-2 melanoma was 111% (inactive) and 99.2% (inactive); in the test on SN12C renal, 99.4% (inactive) and 96.7% (inactive); in the test with UO-31 renal it was 83.8% (inactive) and 85% (inactive); in the test on TK-10 renal, 103% (inactive) and 97.9% (inactive); in the test with ACHN renal it was 103% (inactive); in the test with CAKI-1 renal, 94.8% (inactive) and 103% (inactive). The growth with A498 renal was 91.7% (inactive) and 102% (inactive); in the test on CCRF-CEM leukemia it was 107% (inactive) and 93.8% (inactive); in the test with MOLT-4 leukemia, 105% (inactive) and 102% (inactive).

On to `O=C1c2cccnc2-c2ncccc21`, for which the growth with SK-MEL-2 melanoma was 122% [100 µM] (inactive); with SN12C renal, 108% [100 µM] (inactive); with UO-31 renal, 97.1% [100 µM] (inactive); in the test with TK-10 renal it was 97.1% [100 µM] (inactive); in the test with ACHN renal, 112% [100 µM] (inactive); in the test with CAKI-1 renal, 103% [100 µM] (inactive). Moreover, the growth in the test with CCRF-CEM leukemia was 106% [100 µM] (inactive).
